Compound activity (PubChem)
D2 ag-1: Beta-Arrestin HTS for Positive Allosteric Modulators of the Human D2 Dopamine Receptor: Agonists; D(2) dopamine receptor (Homo sapiens), P14416; DiscoveRx PathHunter D2 beta-arrestin, luminescence, 90 min; 100% = 57 uM dopamine signal; activation, % (test concentration not listed); 360,000 compounds, 0.084% hits; AID 624465, 2012; in the data active means activation above about 40%; inconclusive means between about 15% and that limit
Target sequence (P14416 whole entry, looked up): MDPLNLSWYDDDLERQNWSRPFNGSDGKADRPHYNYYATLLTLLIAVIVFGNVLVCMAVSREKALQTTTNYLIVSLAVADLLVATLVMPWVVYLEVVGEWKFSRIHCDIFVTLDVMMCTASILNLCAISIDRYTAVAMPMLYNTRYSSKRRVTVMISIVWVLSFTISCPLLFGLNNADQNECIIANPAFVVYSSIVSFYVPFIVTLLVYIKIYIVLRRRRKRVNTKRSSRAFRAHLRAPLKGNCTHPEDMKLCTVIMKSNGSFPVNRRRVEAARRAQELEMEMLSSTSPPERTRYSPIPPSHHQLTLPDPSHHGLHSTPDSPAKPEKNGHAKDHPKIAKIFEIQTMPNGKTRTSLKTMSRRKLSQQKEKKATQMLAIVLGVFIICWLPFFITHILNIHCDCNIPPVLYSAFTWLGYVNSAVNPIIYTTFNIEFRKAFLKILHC
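DiscoveRx PathHunter D2 beta-arrestin cells (2,100/well) attached overnight, then compound-stimulated 90 min at 37 C in HBSS/10 mM HEPES/0.1% Tween-20 buffer; beta-galactosidase complementation read by luminescence after 1 h at ambient temperature. Dopamine 57 uM final (EC100) as control.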
D2 antag: HTS Assay for Allosteric Antagonists of the Human D2 Dopamine Receptor: Primary Screen for Antagonists; HEK293 TREx D2 cells, calcium flux, dopamine EC80; inhibition, % at 10 µM; 340,000 compounds, 2% hits; AID 485344, 2010; in the data active means inhibition above about 30%; inactive means below that, where a call was filed; further: 0% is about no effect
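Calcium mobilization kinetics were recorded at 1 s intervals in tetracycline-induced HEK293 T-REx D2 cells, first for 180 s after compound addition and then 180 s after EC80 dopamine.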
D2 PAM-1: HTS Assay for Positive Allosteric Modulators of the Human D2 Dopamine Receptor: Primary Screen for Potentiators; potentiation, % at 10 µM; HEK293 T-REx D2, calcium flux, EC20 dopamine potentiation; 340,000 compounds, 0.34% hits; AID 485347, 2010;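 active means potentiation over 3 SD above the plate norm, cut at about 30% in these data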; further: 0% is about no effect
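Tetracycline-induced Hek293 Trex D2 cells, force-coupled to calcium, loaded with no-wash calcium dye. Compound added with 180 s kinetic read for agonism, then EC20 dopamine and a further 180 s read for potentiation.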
D2 ag-2: HTS Assay for Allosteric Agonists of the Human D2 Dopamine Receptor: Primary Screen for Agonists. HEK293 T-REx D2 cells, calcium flux agonist mode. activation, % at 2 µM. 340,000 compounds, 0.53% hits. AID 485358, 2010;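 active means activation over 3 SD above normal in the single-dose calcium agonist read, cut at about 30% in these data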; further: 0% is about no effect
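HEK293 Trex D2 cells, tetracycline-induced, o/n 30 C 5% CO2; no-wash Ca dye, RT 30–90 min; 10-cycle baseline, 23 nl cpd added, kinetic Ca read 180 s; agonist hits = positive Ca response.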
D2 PAM-2: Beta-Arrestin HTS for Positive Allosteric Modulators of the Human D2 Dopamine Receptor: Potentiators; potentiation, % (no concentration beside the values); DiscoveRx D2 beta-arrestin cells, luminescence, 90 min; 100% = 57 uM dopamine signal; 360,000 compounds, 0.23% hits; in the data active means potentiation above about 50%; inconclusive means mostly about 30% to 49%
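PathHunter D2 cells, attached overnight at 37 deg C, received compound in DMSO plus dopamine at EC20 (50 nM final) for 90 min at 37 deg C. Beta-arrestin recruitment was read as luminescence after 1 h with detection reagent at ambient temperature.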
* = called active by the depositor; ? = inconclusive; / = not tested or not shown. Only some compounds are listed: those with a hit (about 2.4% of all), similar ones and a draw of the others.

SMILES | D2 ag-1 | D2 antag | D2 PAM-1 | D2 ag-2 | D2 PAM-2
COc1ccc(C(=O)NNC(=S)NC(=O)c2ccc(F)cc2)cc1Br | 8 | / | / | / | -9
O=C(c1ccco1)N1CCN(C(=O)c2ccco2)CC1 | -2 | / | / | / | -4
CCN(CC)c1ccc(/C=C(\C#N)c2nc(-c3cccs3)c(NC(C)=O)s2)cc1 | / | 6 | -3 | 33* | /
CCOC(=O)c1sc(/N=C/c2c(O)ccc3ccccc23)cc1C | -2 | 31* | 1 | -1 | -15
CC1(C)CC(N(Cc2ccco2)C(=O)Cc2ccccc2)CCO1 (centres undefined) | 2 | -14 | -6 | 0 | -21
COc1ccc(C(=O)N2CCNC(=O)C2)cc1S(=O)(=O)Nc1ccc(Br)cc1 | -5 | -55 | -10 | 1 | -3
Cc1nn(-c2ccc(N3CCCC3)nn2)c(C)c1CCC(=O)N1CCN(c2ccc(F)cc2)CC1 | / | / | 14 | 0 | /
COc1ccccc1NC(=O)N(Cc1cccs1)Cc1cc2cc3c(cc2[nH]c1=O)OCO3 | 5 | 36* | -15 | 0 | -2
COc1ccc(OC)c(NC(=O)Cn2cnc3sc(C)c(S(=O)(=O)N4CCN(c5ccccc5OC)CC4)c3c2=O)c1 | / | / | -5 | 0 | /
CC(=O)c1cccc(NC(=O)c2ccc(CN3CCc4ccccc4C3)cc2)c1 | -8 | 19 | -32 | 7 | -4
COc1cc(NC(=O)N2c3ccccc3Sc3ccccc32)c(C(=O)O)cc1OC | 50* | 8 | -1 | 0 | 3
CCOC(=O)c1[nH]c2c(c1-c1ccccc1)C(=O)CC(c1ccccc1)C2 (centres undefined) | 0 | 31* | -6 | 1 | -1
CCOC(=O)c1c(NC(=O)COC(=O)c2ccc(O)cc2)sc(C(=O)N(C)C)c1C | 0 | -9 | 36* | 0 | -5
CC(=O)NC1CC2CCCC(C1)N2CC(=O)NCc1ccc(F)cc1 (centres undefined) | -1 | 22 | -8 | 0 | 3
O=C(CN1CCN(Cc2ccccc2)CC1)NCc1ccc(Cl)cc1 | 4 | -1 | 2 | 0 | -8
COc1ccc(CCCNC(=O)C2Cc3c(-c4ccc5c(c4)OCO5)ccnc3O2)cc1 (centres undefined) | 7 | / | / | / | 1
O=C(CCNS(=O)(=O)c1cccc2nonc12)NC1CCCCC1 | -1 | 31* | -5 | 0 | -6
CCN1/C(=C/C(C)=O)Sc2ccc(OC)cc21 | -1 | / | / | / | -7
c1cc2c3c(cccc3c1)NC1(CCC3(CC1)Nc1cccc4cccc(c14)N3)N2 | 0 | -8 | -4 | 4 | 71*
COC(=O)c1ccccc1NC(=O)NCc1ccc2c(c1)CCN2C(=O)c1ccccc1 | / | / | -10 | 1 | /
CN(CC1CCOCC1)C(=O)c1ccc2nc(Cc3cccc(Cl)c3)oc2c1 | 3 | / | 11 | / | 12
CCOC(=O)CCC(=O)NCc1ccc2c(c1)cc(C)n2C | 0 | -8 | -5 | 0 | 2
CCCc1cc(=O)n2nc(N3CCC(C(=O)Nc4c(F)c(F)c(F)c(F)c4F)CC3)sc2n1 | 3 | 38* | -1 | 1 | -4
CC(=O)c1ccc(NC(=O)c2nc(-c3ccccc3)n(-c3ccccc3Cl)n2)cc1 | / | / | -1 | -1 | /
CCOC(=O)c1c(C)[nH]c(C(=O)Cn2c(=O)oc3ccccc32)c1C | -1 | 6 | -10 | 0 | -27
SMILES | D2 ag-1 | D2 antag | D2 PAM-1 | D2 ag-2 | D2 PAM-2
COC(=O)CC1=NN(c2ccccc2)C(=O)/C1=C\c1ccc(OC)cc1 | -5 | 56* | 2 | 3 | -9
CCCNC(=O)NCCc1c(C)[nH]c2ccccc12 | 5 | -1 | 7 | 0 | -4
Cc1ccc(OCC(=O)N(Cc2ccco2)Cc2ccco2)cc1C | / | / | / | -1 | /
CCOC(=O)c1sc(N/N=C/c2cc(Br)c(O)c(OC)c2)nc1C | 41* | -12 | 13 | -1 | 51*
OCCN(CCO)c1nc(N2CCCCC2)c2nc(N(CCO)CCO)nc(N3CCCCC3)c2n1 | 8 | 22 | -10 | 42* | -7
COc1ccccc1C(=O)NC1CC2CCCC(C1)N2Cc1ccccc1 (centres undefined) | 3 | / | / | / | -39
O=S(=O)(c1ccc(Cl)cc1)N1CCc2ccccc21 | -6 | 1 | 11 | 1 | -1
C=CCc1cc(Cl)ccc1OCCN(C)C | -1 | 53* | -15 | 1 | -14
CCN(Cc1ccccc1)C(=O)Cn1c(=O)oc2cc(S(=O)(=O)N3CCCCCC3)ccc21 | / | / | 11 | -1 | /
CCn1c(C)c(C(=O)c2ccccc2)c(C#N)c1C(=O)O | 0 | 33* | -10 | -1 | -2
O=C(CCCC(=O)OCC(=O)c1ccc(F)cc1)Nc1cc(C(F)(F)F)ccc1Cl | -4 | 47* | -20 | 1 | 0
CCc1cccc(NC(=O)c2ccc(CNS(=O)(=O)c3ccc4c(c3)C(C)(C)C(=O)N4C)cc2)c1 | / | / | 1 | 0 | /
COc1cccc(-c2nc(NC(C)C)c3ccccc3n2)c1O | 0 | 32* | 10 | 12 | 12
Cc1ccc(C2c3[nH]c4ccccc4c3CCN2C(=O)CCc2ccccc2)cc1 (centres undefined) | / | / | 5 | 1 | /
COc1cccc(-n2c(SCC(=O)Nc3ccc4c(c3)OCO4)nc3c([nH]c4ccccc43)c2=O)c1 | / | / | -3 | / | /
COc1cccc(C2NC(=O)NC(C)=C2C(=O)Nc2ccc(C)cc2)c1OC (centres undefined) | -3 | 31* | -4 | 0 | -19
COCCOC(=O)c1c(C)oc2ccc(OCc3ccccc3)cc12 | -5 | 64* | 16 | 0 | -5
COc1ccc(CCNC(=O)CCn2c(=O)c3ccccc3n(Cc3cc(C)ccc3C)c2=O)cc1OC | / | / | -1 | 0 | /
COc1ccc(Cc2nnc(Nc3ccc(Cl)cc3)[nH]c2=O)cc1 | 4 | -4 | -1 | -1 | 0
Cc1cc(C)c(C)c(OCCCCN2CCCCC2)c1 | 6 | 55* | -36 | 0 | -26
Cn1c(-c2ccccc2)c(C(=O)CCl)c2ccccc21 | 4 | 0 | 39* | -1 | -9
COc1ccc(-c2nnc(SCC(=O)NNC(=O)c3ccc(C)cc3)o2)cc1 | 0 | 5 | -1 | 0 | 6
Cn1c(SCc2ccccc2)nnc1-c1c[nH]c2ccccc12 | -4 | 35* | 7 | 1 | -8
Cc1cccc(N2CCN(C3CCCCC3NS(=O)(=O)c3ccccc3)CC2C)c1 (centres undefined) | 4 | 13 | -4 | 1 | -9
C=CCOc1ccc(CN(C)CC(=O)Nc2ccc3c(c2)CCC3)cc1 | 3 | -23 | -3 | 1 | -6
CCOC(=O)c1c(NC(=O)Cn2c(=O)oc3ccccc32)oc(C)c1C(C)=O | 6 | 31* | 17 | -1 | -12
